This excerpt belongs to a sample that is enriched for hits.
GALK inhibitor: qHTS Assay for Inhibitors of Human Galactokinase (GALK). Purified GALK, Kinase-Glo residual ATP luminescence. Potency, µM (series often up to 57.5 µM), usual class: inhibitors. hit rate 0.007% among 270,000
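Kinase-Glo Plus luminescence measured ATP left after a 1 h room-temperature reaction. The reaction used 5 nM GALK, 100 uM galactose and 35 uM ATP at pH 8.0 (20 mM HEPES, 5 mM MgCl2, 60 mM NaCl, 1 mM DTT, 0.01% BSA).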
Six1-Eya2 inh: qHTS Assay for Inhibitors of the Six1/Eya2 Interaction; Homeobox protein SIX1 (Homo sapiens) + Protein phosphatase EYA2 (Homo sapiens), …; AlphaScreen GST-Six1/His-Eya2 binding, biochemical; stronger effect = lower value; activity change, % (no concentration beside the values); hit rate 0.56% among 360,000; in the data active means activity change below about -65%; inconclusive means mostly about -30% to -63%
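AlphaScreen with GST-Six1 and His-Eya2 (5X mix: 250 nM and 500 nM), glutathione donor and nickel acceptor beads; buffer 50 mM Tris pH 8.0, 300 mM NaCl, 1 mM TCEP; 1 h at 37 C in the dark.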
CtBP-E1A inh: qHTS Assay for Inhibitors of the CtBP/E1A Interaction | CtBP / adenovirus E1A interaction (AlphaScreen) | AlphaScreen GST-E1A/His-CtBP binding, 1536-well; stronger effect = lower value | activity change, % (test concentration not listed) | hit rate 0.49% among 340,000; in the data active means activity change below about -65%; inconclusive means mostly about -30% to -63%
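Homogeneous bead-based format: GST-tagged E1A captured on glutathione donor beads, His-tagged CtBP on nickel acceptor beads; compounds precede bead addition by 2 h at 37 °C.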
JMJD2E inh: qHTS Assay for Inhibitors of Human Jumonji Domain Containing 2E (JMJD2E); Lysine-specific demethylase 4E (Homo sapiens), B2RXH2; JMJD2E catalytic domain, FDH-coupled NADH fluorescence (FDH is formaldehyde dehydrogenase); Potency, µM (titrated, usually from 57.1 µM), actives largely listed as inhibitors; hit rate 1.6% among 230,000; active means well fitted inhibition curve with a large enough effect, not every such curve was filed as active; inconclusive means small, poorly fitted or top-dose-only effect, or another doubt; inactive means no such curve, though single readings can be large or run the other way; further: nearly all actives have a fitted effect of over 50% in size
Target sequence (B2RXH2 1-337 limits assumed): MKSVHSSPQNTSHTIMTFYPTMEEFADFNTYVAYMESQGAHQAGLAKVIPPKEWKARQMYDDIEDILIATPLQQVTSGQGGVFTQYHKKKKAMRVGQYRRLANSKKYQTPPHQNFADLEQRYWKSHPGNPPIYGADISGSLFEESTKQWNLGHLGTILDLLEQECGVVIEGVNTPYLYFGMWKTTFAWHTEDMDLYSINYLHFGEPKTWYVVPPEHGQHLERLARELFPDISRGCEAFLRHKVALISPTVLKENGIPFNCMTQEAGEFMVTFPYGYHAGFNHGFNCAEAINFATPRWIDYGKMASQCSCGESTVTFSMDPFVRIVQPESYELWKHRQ
Apoferritin bind: qHTS Assay for Identification of Novel General Anesthetics; Ferritin light chain (Equus caballus), P02791; apoferritin/1-aminoanthracene competitive binding, fluorescence; Potency, µM (series often up to 77.5 µM), actives largely listed as inhibitors; hit rate 0.074% among 350,000; AID 485281, 2010; further: nearly all actives have a fitted effect of over 20% in size
Target sequence (P02791 2-175 limits assumed): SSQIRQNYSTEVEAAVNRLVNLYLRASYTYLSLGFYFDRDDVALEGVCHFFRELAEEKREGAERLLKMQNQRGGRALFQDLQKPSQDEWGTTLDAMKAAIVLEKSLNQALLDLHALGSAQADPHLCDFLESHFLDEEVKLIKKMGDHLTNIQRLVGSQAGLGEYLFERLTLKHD
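Steps: apoferritin (10 uM) was premixed with half-saturated 1-AMA in PBS, compounds were pin-transferred, plates stood 10 min at room temperature, fluorescence was read at 380/535 nm, and curves were fitted with a Hill equation.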
Eya2 inh: qHTS Assay for Inhibitors of the Phosphatase Activity of Eya2; Protein phosphatase EYA2 (Homo sapiens), O00167; recombinant Eya2, OMFP fluorescence dephosphorylation (OMFP is methylfluorescein phosphate); Potency, µM (titrated, usually from 76.9 µM), most hits filed as inhibitors; hit rate 0.006% among 330,000
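Eya2 (0.2 uM) preincubated 10 min at ambient with compound, then OMFP substrate added at 50 uM; 10 min reaction in 50 mM HEPES pH 7.5, 50 mM NaCl, 5 uM MgCl2, 0.05% BSA, 1 mM DTT. Fluorescence read at Ex 485/Em 525 nm.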
Numbers stand for hits; . = inactive; ? = inconclusive; / = no result given. Unless noted, the call rests on the fitted dose curve; in most records, active means well fitted curve in the direction sought with a large enough effect; inconclusive means small, poorly fitted or top-dose-only effect, or another doubt; inactive means no such curve, though single readings can be large; an effect the other way counts as inactive or inconclusive.

SMILES	GALK inhibitor	Six1-Eya2 inh	CtBP-E1A inh	JMJD2E inh	Apoferritin bind	Eya2 inh
N[C@H](C(=O)O)C1C(C(=O)O)C1C(=O)O (stereo not given in full)	/	/	/	/	.	/
CC(=O)Nc1nc2ccc(C(=O)NCCOC(=O)C3CCCCC3)cc2s1	.	.	.	.	.	.
COc1cccc(/C=N/NC(=O)C(=O)NCc2ccco2)c1O	.	-89	-97	13µM	.	.
Cc1ccc(OCC(=O)N/N=C\c2c(C)[nH]n(-c3ccccc3)c2=O)c([N+](=O)[O-])c1	.	-90.6	-80.7	?	.	.
COc1ccc2c(c1)O[C@@H](c1cccc(C(F)(F)F)c1)[C@H](OC(=O)NS(=O)(=O)c1ccc(F)cc1)C2=O	/	/	/	.	/	/
COc1ccc(CNC(=O)c2c(O)c3cccc4c3n(c2=O)CCC4)cc1	.	.	.	0.794µM	.	.
C/C(=N\NC(=O)c1cc(-c2cccc([N+](=O)[O-])c2)n[nH]1)c1ccccc1O	/	.	.	25µM	.	.
COc1ccc(C(=O)N/N=C/c2sc3ccccc3c2O)cc1	.	-74	-65	35µM	.	.
CC(C)=CCc1c(O)cc2oc3c(CC=C(C)C)c(O)c(O)c(CC=C(C)C)c3c(=O)c2c1O	.	.	.	28µM	.	.
COc1ccccc1-c1nc2s/c(=C\c3cccs3)c(=O)n2n1	.	.	.	?	.	.
COc1ccc(C(=O)Oc2c(CN3CCOCC3)cc(Cl)c3cccnc23)cc1	.	?	-65	?	?	.
N#Cc1c(Sc2ncc(C(F)(F)F)cc2Cl)nsc1C/C=N\OCc1ccccc1Br	.	.	.	.	14.1µM	.
Cc1ccc(COc2ccc3oc(-c4ccccc4)c(C(=O)O)c3c2)cc1	/	/	/	/	.	/
CCCC12CN3CC(C)(CN(C1)C3c1cn(C)c3ccccc13)C2=O (stereo not given)	/	/	/	/	.	/
CCCCCCCCCCCCCCC(F)C(=O)O (stereo not given)	/	/	/	.	.	/
Nc1nc(NCCc2ccc(O)cc2)nc2nc(-c3ccco3)nn12	/	/	/	.	.	/
O=C(CSc1oc(-c2ccccc2)nc1S(=O)(=O)c1ccc(Br)cc1)c1ccccc1	/	/	/	/	.	/
COc1ccc(C=NNc2nc3ccccc3s2)cc1	/	.	.	/	/	/
COc1ccc(CCNC(=O)c2c(C)oc3nc(C)nc(N4CCOCC4)c23)cc1OC	/	/	/	/	.	/
CCN(Cc1ccccc1)c1ccc(N=Nc2nn(C)c(C)c2[N+](=O)[O-])cc1	/	-70	-68	.	.	.
Cc1ccn2c(Nc3ccccc3C)c(-c3ccccn3)nc2c1	.	-82.3	-93.3	.	.	.
O=C(Oc1ccc(Cl)c2cccnc12)N1CCOCC1	.	.	.	?	.	.
Nc1cc2[nH]c(=O)c3ccccc3c2cc1[N+](=O)[O-]	/	-72.0	-72.2	/	/	/
Cc1ccc(O)c(N=Nc2nccs2)c1	/	-71	?	/	/	.
COc1ccc(Cl)cc1C(=O)NCCc1ccc(S(=O)(=O)NC(=O)NC2CCCCC2)cc1	.	.	.	.	.	.
SMILES	GALK inhibitor	Six1-Eya2 inh	CtBP-E1A inh	JMJD2E inh	Apoferritin bind	Eya2 inh
Cc1c(C2=CCN(S(=O)(=O)c3ccc(Br)cc3)CC2)c2ccccc2n1C	.	.	.	16µM	.	.
NC1=NC(=O)/C(=C/c2ccccc2OCC(=O)Nc2ccc(F)cc2)S1	/	.	.	/	/	.
CCN1CCN(C(=O)NC(C(=O)NC2C(=O)N3C(C(=O)O)=C(CSc4nnnn4C)CSC23)c2ccc(O)cc2)C(=O)C1=O (stereo not given)	/	/	/	.	.	/
COc1ccccc1NC(=O)CSc1ccc(-c2ccccn2)nn1	.	-89	-90	/	.	.
CC(C)(C)S(=O)(=O)/C(C#N)=C/c1cccn1S(=O)(=O)c1ccccc1	/	.	.	/	/	/
Cc1ccc(O)c(C=Nc2cc(C)ccc2O)c1	.	.	.	20µM	.	.
CC(C)c1ccc(CNCCSc2nnnn2C)cc1	/	/	/	/	.	/
CNCCCNC(=O)c1ccc(/C=N/O)nc1	.	-69	?	.	.	.
Cc1ccccc1NS(=O)(=O)c1ccc(S(=O)(=O)N2CCCC2)cc1	/	.	.	/	/	/

Screening results deposited in PubChem BioAssay by National Center for Advancing Translational Sciences (NCATS).
